Measured values from PubChem BioAssay AID1159580 (chemical genetic matrix, 2015).
Out of some 5,500 compounds screened, about 2,000 (36%) were called active. Inconclusive results (about 18%) are left out. Cut-off read from the data, not from the text of the source: active = normalized growth mostly below about 0.91 (no sharp cut-off); inconclusive = no clear call, values can overlap the other calls; inactive = mostly above about 0.92. The list shows a part of the results.

Test: chemical genetic growth profiling, strain panel (AID 1159580);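 note: tested at 20 µM; growth read once vehicle control cultures reached saturation at 30 °C; 1 = growth at the plate median or of vehicle wells; lower values mean less growth of the strain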
Details: growth OD

Measured: normalized growth

O=C(Cc1cccs1)NC1C(=O)N2C(C(=O)[O-])=C(C[n+]3ccccc3)CSC12 (stereo unspecified)
inactive: S. cerevisiae deletion strains, locus YJR075W, strain HOC1, stronger effect = lower value 1.01 | S. cerevisiae deletion strains, locus YKL009W, strain mrt4, stronger effect = lower value 0.989 | S. cerevisiae deletion strains, locus YKL068W, stronger effect = lower value 1.01 | S. cerevisiae deletion strains, locus YKL085W, strain MDH1 (second series), stronger effect = lower value 1 | S. cerevisiae deletion strains, locus YKL085W, strain MDH1, stronger effect = lower value 1 | S. cerevisiae deletion strains, locus YKL160W, strain elf1, stronger effect = lower value 1 | S. cerevisiae deletion strains, locus YKL190W, strain CNB1, stronger effect = lower value 1.01 | S. cerevisiae deletion strains, locus YKR001C, strain vps1, stronger effect = lower value 0.992 | S. cerevisiae deletion strains, locus YKR026C, strain gcn3, stronger effect = lower value 0.988 | S. cerevisiae deletion strains, locus YKR091W, strain srl3, stronger effect = lower value 0.985 | S. cerevisiae deletion strains, locus YLL001W, strain dnm1, stronger effect = lower value 0.979 | S. cerevisiae deletion strains, locus YLL026W, stronger effect = lower value 0.997 | S. cerevisiae deletion strains, locus YLL041C, strain sdh2, stronger effect = lower value 0.994 | S. cerevisiae deletion strains, locus YLR027C, strain aat2, stronger effect = lower value 0.989 | S. cerevisiae deletion strains, locus YLR039C, strain RIC1, stronger effect = lower value 1.01 | S. cerevisiae deletion strains, locus YLR058C, strain SHM2, stronger effect = lower value 0.99 | S. cerevisiae deletion strains, locus YLR102C, strain apc9, stronger effect = lower value 0.997 | S. cerevisiae deletion strains, locus YLR221C, strain rsa3, stronger effect = lower value 0.99 | S. cerevisiae deletion strains, locus YLR258W, strain gsy2, stronger effect = lower value 0.986 | S. cerevisiae deletion strains, locus YLR262C, strain YPT6 (second series), stronger effect = lower value 0.973 | S. cerevisiae deletion strains, locus YLR262C, strain YPT6, stronger effect = lower value 1.03 | S. cerevisiae deletion strains, locus YLR268W, strain sec22, stronger effect = lower value 0.979 | S. cerevisiae deletion strains, locus YLR320W, strain mms22, stronger effect = lower value 0.979 | S. cerevisiae deletion strains, locus YLR330W, strain CHS5, stronger effect = lower value 1.01 | S. cerevisiae deletion strains, locus YLR342W, strain FKS1 (second series), stronger effect = lower value 0.956 | S. cerevisiae deletion strains, locus YLR342W, strain FKS1, stronger effect = lower value 0.986 | S. cerevisiae deletion strains, locus YLR357W, strain rsc2, stronger effect = lower value 0.937 | S. cerevisiae deletion strains, locus YLR370C, strain arc18, stronger effect = lower value 0.989 | S. cerevisiae deletion strains, locus YLR371W, strain rom2, stronger effect = lower value 0.985 | S. cerevisiae deletion strains, locus YLR384C, strain iki3, stronger effect = lower value 0.974 | S. cerevisiae deletion strains, locus YLR418C, strain cdc73, stronger effect = lower value 0.949 | S. cerevisiae deletion strains, locus YML016C, strain PPZ1, stronger effect = lower value 0.999 | S. cerevisiae deletion strains, locus YML032C, strain rad52, stronger effect = lower value 0.973 | S. cerevisiae deletion strains, locus YML120C, strain ndi1, stronger effect = lower value 1 | S. cerevisiae deletion strains, locus YML124C, strain tub3, stronger effect = lower value 0.999 | S. cerevisiae deletion strains, locus YMR058W, strain fet3, stronger effect = lower value 0.984 | S. cerevisiae deletion strains, locus YMR078C, strain ctf18, stronger effect = lower value 0.999 | S. cerevisiae deletion strains, locus YMR125W, strain sto1, stronger effect = lower value 0.983 | S. cerevisiae deletion strains, locus YMR129W, stronger effect = lower value 1 | S. cerevisiae deletion strains, locus YMR205C, strain PFK2, stronger effect = lower value 0.978 | S. cerevisiae deletion strains, locus YMR223W, strain ubp8, stronger effect = lower value 0.982 | S. cerevisiae deletion strains, locus YMR231W, strain pep5, stronger effect = lower value 0.991 | S. cerevisiae deletion strains, locus YMR307W, strain GAS1, stronger effect = lower value 0.997 | S. cerevisiae deletion strains, locus YNL067W, strain RPL9B, stronger effect = lower value 1.02 | S. cerevisiae deletion strains, locus YNL071W, strain lat1, stronger effect = lower value 0.999 | S. cerevisiae deletion strains, locus YNL128W, strain TEP1, stronger effect = lower value 1.01 | S. cerevisiae deletion strains, locus YNL153C, strain GIM3, stronger effect = lower value 1.03 | S. cerevisiae deletion strains, locus YNL209W, strain ssb2, stronger effect = lower value 0.984 | S. cerevisiae deletion strains, locus YNL233W, strain BNI4, stronger effect = lower value 1.02 | S. cerevisiae deletion strains, locus YNL248C, strain rpa49, stronger effect = lower value 0.985 | S. cerevisiae deletion strains, locus YNL250W, strain rad50, stronger effect = lower value 0.972 | S. cerevisiae deletion strains, locus YNL271C, strain bni1, stronger effect = lower value 0.992 | S. cerevisiae deletion strains, locus YNL298W, strain CLA4, stronger effect = lower value 0.986 | S. cerevisiae deletion strains, locus YNL307C, strain MCK1, stronger effect = lower value 0.991 | S. cerevisiae deletion strains, locus YNL322C, strain KRE1 (second series), stronger effect = lower value 0.985 | S. cerevisiae deletion strains, locus YNL322C, strain KRE1, stronger effect = lower value 1 | S. cerevisiae deletion strains, locus YNR049C, strain mso1, stronger effect = lower value 0.975 | S. cerevisiae deletion strains, locus YNR052C, strain pop2, stronger effect = lower value 0.989 | S. cerevisiae deletion strains, locus YOL006C, strain TOP1, stronger effect = lower value 1.02 | S. cerevisiae deletion strains, locus YOL012C, strain htz1 0.724 | S. cerevisiae deletion strains, locus YOL147C, strain pex11, stronger effect = lower value 0.992 | S. cerevisiae deletion strains, locus YOR001W, strain rrp6, stronger effect = lower value 0.988 | S. cerevisiae deletion strains, locus YOR061W, strain CKA2, stronger effect = lower value 1 | S. cerevisiae deletion strains, locus YOR069W, strain VPS5, stronger effect = lower value 1 | S. cerevisiae deletion strains, locus YOR070C, strain gyp1, stronger effect = lower value 0.974 | S. cerevisiae deletion strains, locus YOR080W, strain dia2, stronger effect = lower value 0.971 | S. cerevisiae deletion strains, locus YOR083W, strain WHI5, stronger effect = lower value 0.974 | S. cerevisiae deletion strains, locus YOR106W, strain vam3, stronger effect = lower value 0.973 | S. cerevisiae deletion strains, locus YOR136W, strain idh2, stronger effect = lower value 0.998 | S. cerevisiae deletion strains, locus YOR144C, strain elg1, stronger effect = lower value 0.997 | S. cerevisiae deletion strains, locus YOR184W, strain ser1, stronger effect = lower value 0.983 | S. cerevisiae deletion strains, locus YOR265W, strain rbl2, stronger effect = lower value 1 | S. cerevisiae deletion strains, locus YOR270C, strain vph1, stronger effect = lower value 0.942 | S. cerevisiae deletion strains, locus YOR290C, strain snf2, stronger effect = lower value 0.991 | S. cerevisiae deletion strains, locus YOR316C, strain cot1, stronger effect = lower value 0.994 | S. cerevisiae deletion strains, locus YPL051W, strain arl3, stronger effect = lower value 0.983 | S. cerevisiae deletion strains, locus YPL055C, strain LGE1, stronger effect = lower value 1.03 | S. cerevisiae deletion strains, locus YPL078C, strain atp4, stronger effect = lower value 0.988 | S. cerevisiae deletion strains, locus YPL106C, strain sse1, stronger effect = lower value 0.939 | S. cerevisiae deletion strains, locus YPL240C, strain hsp82, stronger effect = lower value 0.992 | S. cerevisiae deletion strains, locus YPR119W, strain clb2, stronger effect = lower value 0.997 | S. cerevisiae deletion strains, locus YPR141C, strain kar3, stronger effect = lower value 1.01 | S. cerevisiae deletion strains, locus YPR163C, strain tif3, stronger effect = lower value 0.997 | S. cerevisiae deletion strains, locus YPR167C, strain met16, stronger effect = lower value 0.988 | S. cerevisiae deletion strains, strain wtn01, stronger effect = lower value 0.978 | S. cerevisiae strains, strain wild type, stronger effect = lower value 0.998
